High-throughput results (PubChem)
SW480 rereplic – A quantitative high throughput screen for small molecules that induce DNA re-replication in SW480 colon adenocarcinoma cells; AID 624297, 2012; SW480 DNA re-replication, Hoechst DNA content imaging, 48 h; Potency, µM (top dose mostly 46.1 µM), without a hit: at the top dose re-replication activation, most hits filed as activators; 340,000 tested, 1.8% active; also: potency is read from the fitted curve at half-maximal effect; % of control where 0% means no effect; nearly all actives have a fitted effect of over 55% in size
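Hoechst fluorescence of nuclei (405 nm excitation, 500-530 nm emission) measured by plate-scanning imager after 48 hr compound exposure at 37 C; re-replication scored as increased number of nuclei with elevated intensity.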
S2 tox – Viability Counterscreen for Primary qHTS for Inhibitors of ATXN expression; S2 cells (HEK-293 line with an ATXN2-luciferase reporter) viability, CellTiter-Fluor protease fluorescence, 24 h; Potency, µM (top dose mostly 56.7 µM), actives largely listed as cytotoxic; 400,000 tested, 0.49% active; AID 651635, 2014; also: potency is read from the fitted curve at half-maximal effect; nearly all actives have a fitted effect of over 40% in size
ATXN2 expr inh – Primary qHTS for Inhibitors of ATXN expression; HEK-293 ATXN2-luciferase reporter, luminescence, 24 h; Potency, µM (top dose mostly 57 µM), without a hit: at the top dose activity change, negative = inhibition, hits mostly inhibitors; 360,000 tested, 0.72% active; AID 1745845, 2022; also: potency is read from the fitted curve at half-maximal effect; % is scaled to controls: 0 for no effect and ±100 for the full control effect; nearly all actives have a fitted effect of over 55% in size
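qHTS (up to 57 uM final) was run with 24 h compound exposure of reporter cells at 37 °C. Each well was multiplexed: SteadyGlo luminescence measured ATXN2-luciferase expression after a fluorogenic Gly-Phe-AFC viability readout (25 uM final).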
MCF10A rereplic – A quantitative high throughput screen for small molecules that induce DNA re-replication in MCF 10a normal breast cells; MCF 10A DNA re-replication, Hoechst nuclear intensity, 48 h; Potency, µM (highest dose often 46.1 µM), for the others: at the top dose activity, positive = re-replication, actives largely listed as activators; 350,000 tested, 2.9% active; AID 624296, 2012; also: potency is read from the fitted curve at half-maximal effect; % of control where 0% means no effect; nearly all actives have a fitted effect of over 50% in size
PINK1 expr mod – A Quantitative High throughput Screen to Identify Chemical Modulators of PINK1 Expression; PINK1 immunofluorescence, high-content cytometry, 24 h; Potency, µM (titrated, usually from 76.6 µM), for the others: top-dose activation (PINK1 increase), usual class: activators; 410,000 tested, 0.2% active; AID 624263, 2012; active = well fitted activation curve with a large enough effect; inconclusive = small, poorly fitted or top-dose-only effect; cell line not stated here; also: potency is read from the fitted curve at half-maximal effect; % of control where 0% means no effect; nearly all actives have a fitted effect of over 65% in size
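Cells are seeded, rested 12 hours, then given compound at five concentrations or DMSO for 24 hours. After fixation, blocking and antibody staining, PINK1 amount and mitochondrial localization are scored; CCCP serves as control.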
IL-1B inflam inh – qHTS for Inhibitors of Inflammasome Signaling: IL-1-beta AlphaLISA Primary Screen. activity change, % at 57.5 µM. 360,000 tested, 4.7% active. THP-1 LPS/ATP IL-1B secretion, AlphaLISA, 16 h; hits give low values. AID 743279, 2014; in the data active = activity change below about -50%; inconclusive = mostly about -30% to -49%; also: % is scaled to controls: 0 for no effect and ±100 for the full control effect
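THP-1 cells pretreated 1 hr with compounds (up to 57.5 uM final), then stimulated with LPS (250 ng/mL final) plus ATP (1.25 mM final); secreted IL-1B measured by AlphaLISA after 16 hr, decreased signal indicating inhibition.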
The depositor's hits bear a star; i = inactive; u = inconclusive; x = no result given; [ ] = another dose, or the depositor's remark. Hits are enriched below; roughly 7.1% of the tested compounds scored in any of these assays. Unless noted, calls follow the shape of the dose curve; as a rule, active = well fitted curve in the direction sought with a large enough effect; inconclusive = small, poorly fitted or top-dose-only effect, or another doubt; inactive = no such curve, though single readings can be large; an effect the other way counts as inactive or inconclusive.

SMILES	SW480 rereplic	S2 tox	ATXN2 expr inh	MCF10A rereplic	PINK1 expr mod	IL-1B inflam inh
Cc1sc2nc(-c3ccccn3)[nH]c(=O)c2c1-c1ccccc1	23µM*	x	17%[11.3 µM]	u	4%	92
O=C(CCc1cn(Cc2ccccc2F)c2ccccc12)NCc1ccc(Cl)cc1	x	x	x	x	-1%	x
COc1cccc(C(=O)Nc2nnc(-c3cccs3)o2)c1	3%	28µM*	u	0%	0%	-3
Cc1cccc(N/C(N)=N/c2nc(C)cc(C)n2)c1	1%	i	-5%	-5%	6%	-109*
CN(C1CCCCC1)S(=O)(=O)c1ccc(S(=O)(=O)N(CC(=O)Nc2ccccc2)C2CC2)cc1	3.7µM*	i	x	13%	4%	15
O=S(=O)(c1ccc2c(c1)CCN2)N1CCCCCC1	x	x	x	x	-1%	x
CC(=O)N(C(C)=O)C1=C(C#N)C2(CCCCC2)Cc2ccccc21	-5%	i	-10%	u	26%	-74*
OC(CN(Cc1ccccc1)Cc1ccccc1)c1ccccc1 (centres undefined)	u	i	-11%	u	u	-9
COc1cc(CNCC(C)C)cc(Br)c1OCC(=O)Nc1ccccc1	-12%	x	x	2%	x	-7
CC(C)[C@H](CO)Nc1nc(Nc2ccc(Cl)c(C(=O)O)c2)c2ncn(C(C)C)c2n1	3%	i	-8%	8%	-2%	8
CCCNC(=S)NC1CC2CCC(C1)N2Cc1ccccc1 (centres undefined)	-5%	i	-5%	-9%	8%[38.3 µM]	-4
Cc1csc2nc(-c3ccc(NS(=O)(=O)c4cc(F)ccc4F)cc3)cn12	x	i	4%	x	-4%	x
CC(=CC(=O)Nc1ccccc1C(=O)O)c1ccc2ccccc2c1	x	x	135%	x	x	x
CC(=O)C(C(C)=O)C(NC(=O)c1cccnc1)(C(F)(F)F)C(F)(F)F	u	i	2%	21µM*	0%	17
Cc1ccc(S(=O)(=O)NNC(=O)c2cc(C)cs2)cc1	-9%	i	-6%	0%	1%	25
NC1=NC2(CCCCC2)n2c(nc3ccccc32)N1	-4%	u	-9%	1%	-2%	-5
O=C(/C=C/c1ccco1)NC(=S)Nc1cccc(-c2nc3ccccc3s2)c1	u	i	44%	5.8µM*	7%	34
Cc1ccc2c(C(=O)N3CCN(c4ccccc4)CC3)cc(-c3cccnc3)nc2c1C	5%	i	-15%	u	-1%	-64*
CCN1CC2=C(OC(N)=C(C#N)C2c2cccs2)/C(=C/c2cccs2)C1 (centres undefined)	u	u	-15%	u	-3%	-23
CC1CC(Nc2ccccc2)c2ccccc2N1C(=O)c1cccnc1 (centres undefined)	9%	i	u	u	4%[38.3 µM]	0
O=C(CCn1c(=O)[nH]c2ccccc21)NCC1Cc2cc(Cl)cc(-c3ccncc3)c2O1 (centres undefined)	x	i	x	x	-1%	x
CCCOc1ccc(-c2cc(C(F)(F)F)c(C#N)c(SCCC(=O)O)n2)cc1	x	i	8%	x	0%	x
O=C1CN(C(=O)COc2ccc(Cl)cc2Cl)C(c2ccc(F)cc2)c2cc(F)ccc2N1 (centres undefined)	x	u	u	x	0%	x
COc1ccc(C(=O)/C=C/Nc2ccc([N+](=O)[O-])cc2C)cc1OC	2%	i	-13%	11%	28µM*	-5
COc1ccc(CC(N)c2csc(NC(=O)Nc3ccccc3C(C)(C)C)n2)cc1 (centres undefined)	x	x	u	x	-1%	-52*
